From PubChem BioAssay
AmpC inh detg: AmpC beta-lactamase inhibition with detergent present | 370,000 tested, 0.041% active | AmpC hydrolysis of nitrocefin, absorbance 480 nm, 0.01% Triton | Potency, µM (series often up to 114 µM), inactives show at the top dose activity change, negative = inhibition, hits mostly inhibitors | P00811;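 further: 0% = no-compound wells and -100% = no-enzyme wells; nearly all actives have a fitted effect of over 25% in size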
Target sequence (P00811 whole entry, looked up): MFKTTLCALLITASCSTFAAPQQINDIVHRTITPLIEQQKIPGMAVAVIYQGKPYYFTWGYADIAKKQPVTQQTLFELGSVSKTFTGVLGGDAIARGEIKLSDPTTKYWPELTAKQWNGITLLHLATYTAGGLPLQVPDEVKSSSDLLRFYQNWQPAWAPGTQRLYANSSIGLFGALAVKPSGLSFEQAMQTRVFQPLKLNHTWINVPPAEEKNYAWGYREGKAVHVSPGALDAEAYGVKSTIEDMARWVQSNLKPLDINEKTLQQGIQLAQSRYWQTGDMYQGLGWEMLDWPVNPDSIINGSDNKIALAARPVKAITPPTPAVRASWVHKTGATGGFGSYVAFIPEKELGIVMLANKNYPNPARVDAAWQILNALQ
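20 mM phosphate pH 7.0 + 0.01% (detergent screen) or 0.0001% Triton X-100; 5.3 nM AmpC reagent; cpd preinc 15 min RT; nitrocefin (800 uM stock) to start; A480 q20 s × 4 min; Activity was normalised to no-enzyme and no-compound control wells.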
AmpC no deterg: inhibitors of E. coli AmpC beta-lactamase without detergent | AmpC nitrocefin hydrolysis, absorbance 480 nm, 0.0001% Triton | 330,000 tested, 0.52% active | P00811 | Potency, µM (doses to about 57.1 µM), inactives show top-dose activity change, negative = inhibition, most hits filed as inhibitors;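 further: plate controls were no compound for no effect and no enzyme for full effect; nearly all actives have a fitted effect of over 20% in size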
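20 mM phosphate pH 7.0 + 0.01% (detergent screen) or 0.0001% Triton X-100; 5.3 nM AmpC reagent; cpd preinc 15 min RT; nitrocefin (800 uM stock) to start; A480 q20 s × 4 min; Activity was normalised to no-enzyme and no-compound control wells.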
Sm TGR inh: S. mansoni TGR enzyme inhibition | AID 485364 | Q962Y6 | Potency, µM (titrated, usually from 114 µM), without a hit: top-dose activity change, negative = inhibition, actives largely listed as inhibitors | purified TGR, DTNB reduction, TNB absorbance 405 nm | 360,000 tested, 3% active; further: nearly all actives have a fitted effect of over 60% in size
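First, TGR (20 nM dispensed) and NADPH were mixed with compound. Second, a 15 min room-temperature incubation followed. Third, further NADPH and then DTNB were added to start the reaction. Finally, TNB absorbance was monitored kinetically.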
Starred values were filed as active, the others as inactive; ? = inconclusive; . = no result shown; [ ] = remark or other dose. Hits are enriched below; roughly 3.3% of the tested compounds scored in any of these assays. The call rests on the fitted dose curve; in most records, active means well fitted curve in the direction sought with a large enough effect; inconclusive means small, poorly fitted or top-dose-only effect, or another doubt; inactive means no such curve, though single readings can be large; an effect the other way counts as inactive or inconclusive. Unless noted, on the % scale 0 is the no-effect control and ±100 the full control effect; potency means the concentration at half of the fitted maximal effect.

SMILES | AmpC inh detg | AmpC no deterg | Sm TGR inh
O=C(O)c1ccccc1NC(c1ccccc1)c1ccc(Cl)cc1 (stereo not given) | -5.1% | -44.0% | -5.6%
Cc1ccc(CNC(=O)c2ccc(S(=O)(=O)N(C)C)cc2)n1C | -9.8% | 52.0% | ?
O=C(c1ccco1)N1CCN(c2nc(C3CC3)nc3sc4c(c23)CCCC4)CC1 | -12.2% | 42.4% | 39.8µM*
Cc1ccc(NC(=O)NCc2ccc3[nH]c(C)cc3c2)cc1 | -1.6% | -44.0% | -14.0%
COC(=O)/C(=N/Nc1ccccc1C)N1CCCc2ccccc21 | -8.0% | -6.6% | -11.3%
O=C(O)CNC(=O)CC1S/C(=N/N=C2\CSC(=O)N2)NC1=O (stereo not given) | 4.1% | -18.1% | 0.7%
CC(=O)CSc1nnc2cc(C)c3cc(C)cc(C)c3n12 | -2.7% | . | -3.1%
CC(=O)Nc1ccc(S(=O)(=O)N2CCCc3ccccc32)cc1 | -0.8% | -7.2% | -27.4%
N=C1/C(=C\c2ccc(-c3cccc(C(=O)O)c3)o2)C(=O)N=C2SC=C(c3ccccc3)N12 | 56.2µM* | -38.5% | 1.3%
O=C(NCc1ccco1)c1cc2c(s1)CSC2 | -6.4% | ? | 17.8µM*
COc1ccc(C(=O)N2CCn3c(C)ccc3C2C)cc1 (stereo not given) | -5.5% | -3.9%[2.29 µM] | 28.2µM*
Cc1ccc(N2C(=O)N(CC(=O)Nc3ccc(C)cc3Cl)C(=O)C2C)cc1 (stereo not given) | ? | -15.7% | -2.3%
CCCOC(=O)c1cccc(NC(=O)c2cccnc2)c1 | ? | -8.4% | 12.2%[11.4 µM]
CCOC(=O)C1/C(=N\O)CC(C)(O)C(C(=O)OCC)C1c1ccc(N(C)C)cc1 (stereo not given) | -2.6% | 1.6% | 35.5µM*
CC1CCC/C=C/C(=O)c2c(O)cc(O)cc2CC(=O)O1 (stereo not given) | -3.4% | -12.0% | 7.94µM*
CCOc1ccc2nc(N3CCCC(C(=O)Nc4ccc(OC)c(Cl)c4)C3)sc2c1 (stereo not given) | 14.9% | . | 1.9%
CN1C(=O)c2ccccc2Sc2ccc(NC(=O)N3CCN(c4ccccc4)CC3)cc21 | 3.0% | . | -29.7%
Cc1ccsc1/C=C1/NC(=O)N(Cc2ccc(F)cc2)C1=O | 2.0% | -16.3% | .
Cc1ccc(/C=C/C(=O)N2CCN(S(=O)(=O)c3c(C)c(C)cc(C)c3C)CC2)o1 | -7.6% | 52.7% | 10µM*
CCn1c(SCC(=O)Nc2sccc2C(N)=O)nnc1C1CC1 | ? | -15.4% | -1.7%
COc1cc(-c2nnc(SCCOc3cc(C)cc(C)c3)o2)cc(OC)c1OC | 20.7% | . | 35.5µM*
Cc1nc(N2CCN(C(=O)c3ccco3)CC2)c2c3c(sc2n1)CCCC3 | -2.5% | 94.3% | 44.7µM*
CCOC(=O)c1c(/N=C/N(C)C)sc(/C=N/Nc2ccccc2)c1-c1ccccc1 | -11.1% | 15.8µM* | -5.7%
CS(=O)(=O)c1ccccc1C(=O)Nc1cccc(-c2nc3ccccc3o2)c1 | -11.8% | 50.2% | -0.4%
COc1cc(OC)c(NC(=O)c2nn(-c3ccc(C)cc3)c(=O)c3c2c2ccccc2n3C)cc1Cl | 0.2% | . | 3.3%
SMILES | AmpC inh detg | AmpC no deterg | Sm TGR inh
CC(C)c1cc(C(=O)NCc2ccco2)no1 | 1.0% | ? | 50.1µM*
O=C(/C=C/c1ccco1)Nc1nc(-c2ccccc2)cs1 | ? | -24.3% | -26.5%
O=C(c1cccc([N+](=O)[O-])c1)N1c2nc(-c3ccco3)nn2C2(CCCCC2)[C@@H]2CCCC[C@@H]21 | 0.9% | . | ?
Cc1ccccc1-c1nc(CS(=O)(=O)CC(=O)N2CCOCC2)c(C)o1 | 2.4% | 30.1% | 15.8µM*
COc1ccc(-c2nc(C#N)c(N3CCCCC3)o2)cc1 | -7.7% | 8.1% | -14.6%
N#Cc1nc(COc2cccc(Cl)c2)oc1NCCc1ccccc1 | ? | . | 0.1%
Fc1ccc(C2CC(c3ccccc3)n3ncnc3N2)cc1 (stereo not given) | -1.5% | -14.2% | -6.2%
Cn1c(SCC(=O)N/N=C/c2ccco2)nc2ccccc21 | 3.5% | -16.4% | -8.9%
O=[N+]([O-])c1ccccc1CNCCO | ? | -11.5% | -17.9%
Nc1c(C(=O)CSc2nccn2-c2cccc(F)c2)c(=O)[nH]c(=O)n1C1CC1 | ? | -19.1% | -9.5%
CCOC(=O)/C(=N/Nc1ccc(OC)cc1)N1CCCc2ccccc21 | -9.3% | -1.8% | -25.5%
OC[C@@H]1[C@@H](c2ccc(F)cc2)C(c2cccc(Cl)c2)=NN1c1ccccc1 | . | -27.8% | .
COc1ccc(NC(=O)/C(Cl)=C(/Cl)S(=O)Cc2ccccc2Cl)cn1 (stereo not given) | 0.1% | -30.0% | 0.0891µM*
O=c1c2ccccc2sn1-c1cc(S(=O)(=O)N2CCOCC2)ccc1N1CCCC1 | 8.1% | 110.0% | ?
COc1ccc(NC(=O)CN(C)CC(=O)N(CC(C)C)c2c(N)n(CC(C)C)c(=O)[nH]c2=O)cc1 | . | 8.1% | .
CC(OC(=O)c1cccc(S(=O)(=O)N2CCCC2)c1)C(=O)c1ccccc1 (stereo not given) | -7.3% | 1.6% | 0.0%
COc1ccc(OC)c(CNC(=O)CCC(=O)N2Cc3cccc(OC)c3Oc3ncccc32)c1 | 1.1% | 72.4% | -3.8%
Clc1cccc(CSc2ccc(-c3ccco3)nn2)c1 | -0.3% | -46.8% | 7.08µM*
CCCN(C(=O)CCl)C1=CCCCC1 | 0.9% | -13.3% | 11.2µM*
COc1ccc(/C=C2\N=C3CCCCCN3C2=O)cc1OC | ? | -12.5% | 2.2%
CN(C)S(=O)(=O)c1cccc(NC(=O)COC(=O)/C=C/c2ccc(Br)o2)c1 | 2.3% | -44.1% | 7.08µM*
COc1ccc2ccccc2c1CN1CCN(C(=O)c2ccccc2)CC1 | -0.4% | 135.6% | 28.2µM*
COC(=O)c1ccc(Cl)cc1NC(=O)N1CC=C(c2c[nH]c3ccccc23)CC1 | -6.0% | . | -22.0%
Cc1ccc(NC(=O)Cn2c(=O)n(CCCCC(=O)NCc3ccccc3Cl)c(=O)c3ccccc32)cc1 | 16.4% | . | 7.9%
O=C1C2ON(c3ccccc3)C(c3ccncc3)C2C(=O)N1c1ccc(Br)cc1 (stereo not given) | ? | 47.9% | 44.7µM*
SMILES | AmpC inh detg | AmpC no deterg | Sm TGR inh
C#CCOCCOCCOCCNc1nc(N2CCN(C(=O)[C@H](CCCCN)n3cc([C@@H](N)[C@H](C)CC)nn3)CC2)nc(N2CCN(C(=O)[C@H](CCCCN)n3cc([C@@H](N)CC(N)=O)nn3)CC2)n1 | . | 11.0% | .
Cn1c(=O)c2c(ncn2CC(=O)Nc2cc(S(=O)(=O)N3CCCCC3)ccc2O)n(C)c1=O | . | -18.3% | .
COc1ccccc1Oc1nc2c(c(=O)n(Cc3ccccc3F)c(=O)n2C)n1C | -9.8% | -19.2% | 2.82µM*
Cc1ccc2oc3c(c(=O)c2c1)C(c1ccccc1F)N(c1ccccn1)C3=O (stereo not given) | 18.6% | . | -0.2%
COC(=O)c1ccc(CN(c2ccc(C(=O)O)c(O)c2)S(=O)(=O)c2ccc(Cl)c([N+](=O)[O-])c2)cc1 | -4.2% | 7.94µM* | -30.2%
Cc1cccc(NC(=O)CSCc2nc3c(nnn3Cc3ccc(F)cc3)c(=O)[nH]2)c1C | ? | 4.6% | 0.3%[57.1 µM]
COc1ccccc1N1CCN(C(=O)c2ccoc2C)CC1 | 7.3% | -3.0% | 44.7µM*
COc1cc(OC)c(N(C)C(=O)c2nn(C)c3c2CSc2ccccc2-3)cc1Cl | 16.4% | . | -2.1%
CN1CCN(C2(CNC(=O)c3ccc([N+](=O)[O-])cc3)CCCCC2)CC1 | 0.1% | . | 2.1%
Cc1cc(N2CCN(C(=O)c3ccco3)CC2)nc(-c2ccccc2)n1 | 9.8% | 120.7% | 44.7µM*
COc1cc2ccccc2cc1C(=O)Nc1ccc(C)cn1 | -13.3% | -23.3% | -17.0%
CCOC(=O)/C(=N/Nc1ccccc1OC)N1CCCc2ccccc21 | 3.7% | -14.2% | 39.8µM*
Cn1nccc1C(=O)N1CCN(S(=O)(=O)c2ccc(Br)s2)CC1 | 4.4% | 6.0% | 5.2%
O=C(CSc1c2c(nc3cc(Cl)ccc13)CCCC2)NCc1ccccc1Cl | -7.3% | . | -4.9%
CCOc1ccc(NC(=O)CC2C(=O)N(c3ccc(C)cc3)C(=O)N2CCC2=CCCCC2)cc1 (stereo not given) | 9.9% | . | 4.5%
O=Cc1ccc(OCCOc2ccc([N+](=O)[O-])cc2)cc1 | -0.2% | -14.3% | 1.2%
